Test results from PubChem BioAssay (EPA / NIEHS).
Records with an inconclusive call do not appear. Some compounds were tested as several samples or in several runs, with calls that do not always agree. Calls of active or inactive are those of the source. The calls were made as follows, unless noted: active = hit-call score of the fitted dose curve at least 0.9, where 1 is the maximum; inactive = score below 0.9.

Key:
[1] = CCTE_Shafer_MEA_acute_synchrony_index: CCTE's Neural Acute Assay for Synchrony, Shafer Lab (AID 2284027);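 also: network synchrony index of spontaneous spiking in primary rat cortical neurons on MEAs; fitted for loss of signal so actives lower synchrony relative to DMSO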
How it was run: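 Rat cortical cultures, DIV 13/15; spikes detected at 8x rms noise, 300-5000 Hz band-pass. Compound 0.03-40 uM, ≥3 wells; 40-min pre- and post-exposure recordings, 37 C. Readout: % change in synchrony index; loss-of-signal fit vs DMSO.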

[2] = biological target: Estrogen receptor (Homo sapiens) (UniProt P03372); assay: CCTE_Deisenroth_AIME_384WELL_LUC_Active: CCTE's 384-well Estrogen Receptor Transactivation Assay with AIME metabolic competence (ERTA luciferase; metabolism positive), Deisenroth Lab (AID 2284030; active = hit-call score of the fitted dose curve at least 0.9, where 1 is the maximum)
Chain of Estrogen receptor (Homo sapiens) (P03372 whole entry, looked up): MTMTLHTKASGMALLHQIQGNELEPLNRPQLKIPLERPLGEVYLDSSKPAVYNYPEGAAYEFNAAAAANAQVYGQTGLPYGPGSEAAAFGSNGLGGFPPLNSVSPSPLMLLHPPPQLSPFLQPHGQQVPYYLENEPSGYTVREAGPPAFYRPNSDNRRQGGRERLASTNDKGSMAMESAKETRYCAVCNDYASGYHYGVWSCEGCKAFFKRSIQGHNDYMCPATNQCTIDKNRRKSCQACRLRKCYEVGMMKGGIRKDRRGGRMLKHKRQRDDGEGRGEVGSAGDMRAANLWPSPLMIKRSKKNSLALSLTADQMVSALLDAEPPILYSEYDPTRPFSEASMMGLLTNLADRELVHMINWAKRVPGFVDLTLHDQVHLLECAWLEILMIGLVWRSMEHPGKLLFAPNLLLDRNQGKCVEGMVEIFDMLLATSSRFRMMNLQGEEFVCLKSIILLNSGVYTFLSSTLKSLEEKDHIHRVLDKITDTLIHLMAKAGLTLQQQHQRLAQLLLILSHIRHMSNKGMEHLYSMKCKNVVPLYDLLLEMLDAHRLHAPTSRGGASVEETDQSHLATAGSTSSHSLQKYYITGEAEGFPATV
How it was run: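 VM7Luc4E2 breast cells were given, for 24 hours, medium pre-incubated for 2 hours with parent chemical (0.002-200 uM, 10 concentrations) and alginate-encapsulated phenobarbital/beta-naphthoflavone-induced rat hepatic S9. Luciferase gain of signal was fitted against 17beta-estradiol; n=4 or more.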

[3] = CCTE_Shafer_MEA_dev_firing_rate_mean: CCTE's Neural Network Formation Assay for Mean Firing Rate, Shafer Lab (AID 2284031);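 as to AC50: curve fitted for loss of firing so AC50 reflects decreased mean firing rate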
How it was run: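 Read-out: spike count/recording length, averaged over active electrodes, then AUC across days 5, 7, 9, 12. Rat cortical cultures on MEA; continuous 12-day exposure, media and treatment renewed DIV 5, 9; DMSO baseline.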

[4] = CCTE_Shafer_MEA_dev_per_burst_spike_percent: CCTE's Neural Network Formation Assay for Percent of Spikes in a Burst, Shafer Lab (AID 2284032);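 as to AC50: fitted as a decrease in burst spike percentage below DMSO baseline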
How it was run: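 Value is trapezoidal AUC over recordings on days 5, 7, 9 and 12 of the well-mean fraction of spikes falling in single-electrode bursts; rat cortical cultures exposed continuously from plating, treatment renewed DIV 5 and 9, fitted downward against DMSO.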

[5] = CCTE_Deisenroth_AIME_384WELL_CTox_Active: Cytotoxicity Assessment (CTOX) in CCTE's 384-well Estrogen Receptor Transactivation Assay with AIME metabolic competence (metabolism positive), Deisenroth Lab (AID 2284037; active = hit-call score of the fitted dose curve at least 0.9, where 1 is the maximum;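 also: chemicals first conditioned 2 h by alginate-bound induced rat liver S9 before cells; activity means signal loss indicating cell death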)
How it was run: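 Chemicals pre-incubated 2 hours with alginate-immobilised phenobarbital/beta-naphthoflavone-induced male Sprague Dawley rat liver S9, then conditioned medium applied 24 hour to VM7Luc4E2 cells. Viability by fluorogenic protease substrate; 10-point series 0.002 - 200 uM.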

[6] = biological target: Estrogen receptor (Homo sapiens) (UniProt P03372); assay: CCTE_Deisenroth_AIME_384WELL_LUC_Inactive: CCTE's 384-well Estrogen Receptor Transactivation Assay without AIME metabolic competence (ERTA luciferase; metabolism negative), Deisenroth Lab (AID 2284038; active = hit-call score of the fitted dose curve at least 0.9, where 1 is the maximum;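 also: VM7Luc4E2 breast cells given medium preincubated 2 h with S9-free microspheres; hits raise estrogen receptor luciferase signal so potencies reflect agonists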)
How it was run: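 Metabolism-negative mode: AIME lids stamped in alginate-water, no hepatic S9. 2 h chemical incubation → medium onto VM7Luc4E2 ERTA, 24 h. Readout luciferase luminescence; gain-of-signal fit vs 17beta-estradiol. Conc. 0.002 - 200 uM.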

[7] = CCTE_Deisenroth_AIME_384WELL_CTox_Inactive: Cytotoxicity Assessment (CTOX) in CCTE's 384-well Estrogen Receptor Transactivation Assay without AIME metabolic competence (metabolism negative), Deisenroth Lab (AID 2284039; active = hit-call score of the fitted dose curve at least 0.9, where 1 is the maximum;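 also: cell viability via live-cell protease substrate cleaved to fluorescent probe; cells exposed 24 h to medium preincubated 2 h with alginate-water beads without S9; loss of fluorescence signal means loss of viability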)
How it was run: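 Metabolism-negative arm: chemicals (10-point, 0.002 - 200 uM) preincubated 2 h with alginate-water lids, medium moved onto VM7Luc4E2 cells for 24 h. Fluorescent live-cell protease readout; bidirectional curve fit.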

[8] = biological target: Estrogen receptor (Homo sapiens) (UniProt P03372); assay: CCTE_Deisenroth_AIME_384WELL_LUC_Shift: CCTE's 384-well Estrogen Receptor Transactivation Assay with AIME metabolic competence data shift (ERTA luciferase; difference in metabolism positive and negative), Deisenroth Lab (AID 2284041);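 also: shift is response with S9 minus without S9 so positive means metabolism raised ER signal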
How it was run: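 Chemicals (0.002–200 uM, 10 points) pre-incubated 2 h with alginate-encapsulated induced male Sprague Dawley rat liver S9 or S9-free, then medium applied 24 h to VM7Luc4E2 cells; luciferase. Endpoint is per-concentration difference, S9-positive minus negative.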

[9] = CCTE_Shafer_MEA_dev_burst_rate: CCTE's Neural Network Formation Assay for Burst Rate, Shafer Lab (AID 2284042);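 as to AC50: potency for loss of burst rate below DMSO control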
How it was run: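 Cells plated, treated day 0; recorded DIV 5, 7, 9, 12; fed and re-treated DIV 5, 9. Endpoint: bursts per recording time, active-electrode well mean, trapezoidal AUC, fitted in decreasing direction against DMSO baseline.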

[10] = CCTE_Shafer_MEA_dev_per_burst_interspike_interval: CCTE's Neural Network Formation Assay for Burst Interspike Interval, Shafer Lab (AID 2284044);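 as to AC50: potency for a decrease of within-burst interspike interval below DMSO level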
How it was run: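 Mean interspike interval within single-electrode bursts, averaged over bursting electrodes, from rat cortical cultures on MEA plates recorded on days 5, 7, 9 and 12. Continuous compound exposure from plating; trapezoidal AUC fitted downward relative to DMSO.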

CCCCC(CC)COP(=O)(Oc1ccccc1)Oc1ccccc1 (centres undefined)
AC50 [1]: 22.1 µM (active)
AC50 [2]: 34.1 µM (active)
outcome [3]: inactive
outcome [4]: inactive
outcome [5]: inactive
outcome [6]: inactive
outcome [7]: inactive
outcome [8]: inactive
outcome [9]: inactive
outcome [10]: inactive

ClC(Cl)(Cl)c1ccccc1
outcome [1]: inactive

CC(C)(C)c1ccccc1OP(=O)(Oc1ccccc1)Oc1ccccc1
AC50 [1]: 6.97 µM (active)
outcome [3]: inactive
AC50 [4]: 26.2 µM (active)
outcome [4]: inactive
outcome [9]: inactive
outcome [10]: inactive

CCOc1ccc(C(C)(C)COCc2cccc(Oc3ccccc3)c2)cc1
AC50 [1]: 28.1 µM (active)
AC50 [3]: 5.99 µM (active)
AC50 [4]: 10 µM (active)
outcome [9]: inactive
AC50 [10]: 14 µM (active)

CCCCc1ccc(O)cc1
AC50 [2]: 26.1 µM (active)
AC50 [5]: 158 µM (active)
AC50 [6]: 20.2 µM (active)
outcome [7]: inactive
outcome [8]: inactive

CCOC(=O)c1ccccc1C(=O)OCC
outcome [2]: inactive
outcome [5]: inactive
outcome [6]: inactive
outcome [7]: inactive
AC50 [8]: 45.2 µM (active)

O=[N+]([O-])c1ccccc1
outcome [2]: inactive
outcome [5]: inactive
outcome [6]: inactive
outcome [7]: inactive
outcome [8]: inactive

O=C(O)C1C(C(=O)O)C2(Cl)C(Cl)=C(Cl)C1(Cl)C2(Cl)Cl (centres undefined)
outcome [1]: inactive
outcome [3]: inactive
outcome [4]: inactive
outcome [9]: inactive
outcome [10]: inactive

c1ccc2c(c1)Nc1ccccc1S2
AC50 [1]: 20 µM (active)
AC50 [2]: 41.3 µM (active)
outcome [5]: inactive
AC50 [6]: 27.7 µM (active)
outcome [7]: inactive
outcome [8]: inactive

CCC(C)(C)c1ccc(O)cc1
AC50 [1]: 8.24 µM (active)
AC50 [2]: 7.31 µM (active)
AC50 [6]: 1.52 µM (active)
AC50 [8]: 0.0296 µM (active)

CCCCN(CCCC)SN(C)C(=O)Oc1cccc2c1OC(C)(C)C2
outcome [2]: inactive
outcome [5]: inactive
outcome [6]: inactive
outcome [7]: inactive
outcome [8]: inactive

CCCCN(CCCC)N=O
outcome [2]: inactive
outcome [5]: inactive
AC50 [6]: 85.5 µM (active)
outcome [7]: inactive
AC50 [8]: 77.6 µM (active)

CCCCN(CC)C(=O)SCCC
outcome [2]: inactive
outcome [5]: inactive
outcome [6]: inactive
outcome [7]: inactive
outcome [8]: inactive

CCOS(=O)(=O)OCC
outcome [2]: inactive
outcome [6]: inactive
outcome [7]: inactive
outcome [8]: inactive

O=P(Oc1ccccc1)(Oc1ccccc1)Oc1ccccc1
outcome [3]: inactive
outcome [4]: inactive
outcome [9]: inactive
outcome [10]: inactive

c1nc[nH]n1
outcome [2]: inactive
outcome [6]: inactive
outcome [7]: inactive
outcome [8]: inactive

CC(O)C(F)(F)C(F)(F)F (centres undefined)
outcome [3]: inactive
outcome [4]: inactive
outcome [9]: inactive
outcome [10]: inactive

OCC(F)(F)OC(F)(F)C(F)(F)OC(F)(F)C(F)(F)OC(F)(F)F
outcome [3]: inactive
outcome [4]: inactive
outcome [9]: inactive
outcome [10]: inactive

CO/N=C(/C(=O)OC)c1ccccc1COc1ccccc1C
AC50 [3]: 1 µM (active)
AC50 [4]: 0.639 µM (active)
AC50 [9]: 0.403 µM (active)
AC50 [10]: 2.25 µM (active)

O=C(O)CF
outcome [2]: inactive
outcome [6]: inactive
outcome [7]: inactive
outcome [8]: inactive

CC(C)(C)OOC(C)(C)C
outcome [2]: inactive
outcome [5]: inactive
outcome [6]: inactive
outcome [8]: inactive

O=S(=O)(c1ccc(O)cc1)c1ccc(O)cc1
outcome [3]: inactive
outcome [4]: inactive
outcome [9]: inactive
outcome [10]: inactive

CCCCOCC1CO1 (centres undefined)
AC50 [2]: 77.3 µM (active)
outcome [5]: inactive
AC50 [6]: 19.9 µM (active)
AC50 [8]: 8.76 µM (active)

c1cc2c3c(cccc3c1)CC2
outcome [3]: inactive
outcome [4]: inactive
outcome [9]: inactive
outcome [10]: inactive

O=C(O)C(F)(OC(F)(F)C(F)(F)C(F)(F)F)C(F)(F)F (centres undefined)
outcome [3]: inactive
outcome [4]: inactive
AC50 [9]: 11.7 µM (active)
outcome [9]: inactive
outcome [10]: inactive

O=P1(N(CCCl)CCCl)NCCCO1 (centres undefined)
outcome [3]: inactive
outcome [4]: inactive
outcome [9]: inactive
outcome [10]: inactive

O=c1ssc(Cl)c1Cl
outcome [2]: inactive
outcome [6]: inactive
outcome [8]: inactive

O=C(O)C(F)(F)OC(F)(F)C(F)(F)OC(F)(F)C(=O)O
outcome [3]: inactive
outcome [4]: inactive
outcome [9]: inactive
outcome [10]: inactive

CCCCOCCOP(=O)(OCCOCCCC)OCCOCCCC
outcome [8]: inactive

COC(N)=O
outcome [2]: inactive
outcome [6]: inactive
outcome [8]: inactive

C=CC(=O)OCC(F)(F)C(F)F
outcome [3]: inactive
AC50 [4]: 5.66 µM (active)
outcome [9]: inactive
AC50 [10]: 2.98 µM (active)

O=C(O)C(F)(F)OC(F)(F)C(F)(F)OC(F)(F)F
outcome [3]: inactive
outcome [4]: inactive
outcome [9]: inactive
outcome [10]: inactive

OCC(F)(F)OC(F)(F)C(F)(F)OC(F)(F)CO
outcome [3]: inactive
outcome [4]: inactive
outcome [9]: inactive
outcome [10]: inactive

Nc1cc2c3c(c1)C(c1ccccc1)=N[C@@H](NC(=O)c1cccnc1)C(=O)N3CC2
outcome [2]: inactive
outcome [5]: inactive
outcome [6]: inactive
AC50 [8]: 39.4 µM (active)

O=C(O)C(F)(F)C(F)(F)C(=O)O
outcome [3]: inactive
outcome [4]: inactive
outcome [9]: inactive
outcome [10]: inactive

CCCCC(CC)COC(=O)c1c(Br)c(Br)c(Br)c(Br)c1C(=O)OCC(CC)CCCC (centres undefined)
outcome [3]: inactive
outcome [4]: inactive
outcome [9]: inactive
outcome [10]: inactive

O=C(O)C=CC(F)(C(F)(F)F)C(F)(F)F
outcome [3]: inactive
outcome [4]: inactive
outcome [9]: inactive
outcome [10]: inactive
